Reference: PubChem BioAssay AID624483 (NMMLSC, 2012)
About 11,000 (3.1%) of roughly 360,000 compounds were called active. About 2% were inconclusive and are not listed. Rule as the data show it: active = fluorescence intensity above about 16000; inconclusive = no clear call, values can overlap the other calls; inactive = below that. For the sample, actives were picked, then their nearest neighbours and some compounds at random.

experiment: compound fluorescence in toxin protease inhibitor counterscreen, primary screen, artefact control for toxin protease inhibitor project, biochemical, multiplex microsphere, HTS (AID 624483); details: compound autofluorescence counterscreen, microsphere flow cytometry; active compounds read high

Structure (SMILES)	fluorescence intensity
O=C(NC1CCCCC1)C1CC(=O)N(CCc2ccccc2)C1 (stereo not given)	21500 (active)
COc1ccccc1NC(=O)C1=C(C)Nc2nnnn2C1c1cccc(Br)c1 (stereo not given)	20400 (active)
COc1ccc(Nc2nc(-c3ccccc3)cs2)cc1	23300 (active)
Cc1ccc(C(=O)Nc2ncccc2C)cc1S(=O)(=O)N1CCOCC1	5280 (inactive)
C[N+](C)(C)CCNC(=O)c1c[nH]c2ccccc12	5520 (inactive)
Nc1c(NCCc2ccccc2)c2ccccc2oc1=O	3190 (inactive)
Cc1nc2c(OCc3cccc(Cl)c3)cccn2c1N(C)CC1CC1	3860 (inactive)
Cc1ccc(-n2c(Cc3cccs3)nnc2SCC(=O)OC(C)C)cc1	23800 (active)
COC(=O)c1ccc(CSc2nc3cc(Cl)ccc3o2)cc1	22300 (active)
Cc1cc2ncn(CCCCOc3ccccc3)c2cc1C	17400 (active)
CCOc1ccc(-c2cn(S(=O)(=O)c3cccc4nsnc34)nc2N)cc1	4610 (inactive)
CC1(C(=O)NCC2CCOCC2)Cc2c(-c3cccc(C(N)=O)c3)ccnc2O1 (stereo not given)	4060 (inactive)
CN1CC(c2ccccc2)C2(COc3ccccc3C2=O)C12C(=O)Nc1ccccc12 (stereo not given)	16700 (active)
CCc1ccccc1NC(=O)CSc1nnc(-c2ccncc2)o1	4930 (inactive)
Cc1csc(SCC(=O)Nc2ccc(C)c(S(=O)(=O)N(C)C)c2)n1	3940 (inactive)
C=CCn1c(COc2ccc(F)cc2)nnc1SCC(=O)Nc1cccc(S(N)(=O)=O)c1	4780 (inactive)
CCN(Cc1cc2cc(C)ccc2[nH]c1=O)S(=O)(=O)c1ccccc1	16600 (active)
CCc1nc2c(OCC(=O)C(C)(C)C)cccn2c1N(C)C(=O)c1ccccc1F	3600 (inactive)

Structure (SMILES)	fluorescence intensity
COc1cccc(N(CC(=O)NC2CCCC2)C(=O)Cn2nnc(-c3ccc(C)o3)n2)c1	5040 (inactive)
C=CCSc1nnc(Cn2c(=O)sc3ccccc32)n1C	5480 (inactive)
COC(=O)c1ccc(CNC(=O)C2CCC(=O)N(Cc3ccccn3)C2)cc1 (stereo not given)	4790 (inactive)
Cc1ccccc1S(=O)(=O)NC(=O)C1(C)CCN1C(=O)Cc1ccc(Cl)cc1Cl (stereo not given)	3450 (inactive)
OC[C@H]1O[C@@H](c2nc(-c3nc(-c4ccc(F)cc4)no3)cs2)[C@H](O)[C@@H](O)[C@H]1O	4000 (inactive)
COc1ccc(C2=NO[C@@H]3C(=O)N(Cc4ccccc4)C(=O)[C@H]23)cc1OC	8330 (inactive)
Cc1cc(C)nc(NNC2=CC(=O)CC(C)(C)C2)n1	2520 (inactive)
O=C1CCCc2c1[nH]c1ccc(Br)cc21	10300 (inactive)
Cc1cc(=O)oc2c1ccc1ccccc12	3640 (inactive)
CCOC(=O)N1CCN(C(=O)c2cn(C)c3ccc(S(=O)(=O)N(CC)CC)cc3c2=O)CC1	2950 (inactive)
CCN(CC)CCCC(C)n1c2nc(=O)[nH]c(=O)c-2nc2cc(Cl)ccc21 (stereo not given)	3960 (inactive)
COc1ccc(NC(=O)CCC(=O)Nc2nnc(C3CCCCC3)s2)cc1	5270 (inactive)
CCCCOC(=O)NCN1C(=O)C2C3C=CC(C3)C2C1=O (stereo not given)	3370 (inactive)
CCc1ccc2c(c1)NC(=O)C2(C)Cc1ccc(OC(F)(F)F)cc1 (stereo not given)	2900 (inactive)
O=C(Oc1ccc(-c2nc(-c3ccccn3)no2)cc1)c1ccccc1	3190 (inactive)
CC(C)CNC(=S)NC(=O)c1ccc(Cl)cc1	2350 (inactive)
O=c1c2ccccc2oc2nc3n(c(=O)c12)CCCS3	10300 (inactive)
